system: Vero E6 infected with SARS-CoV-2; test: SARS-CoV-2 infection rate relative to infected DMSO; higher = more infection, active = 60 or less; conditions: 24 h

Compound | SARS-CoV-2 infection rate
CC(C)(C)C(=O)OCC(=O)[C@H]1CC[C@H]2[C@@H]3CCC4=CC(=O)CC[C@]4(C)[C@H]3CC[C@]12C [desoxycorticosterone-pivalate] (10 µM) | 106% (inactive)
NCCC(=O)N[C@@H](Cc1c[nH]cn1)C(=O)O [carnosine] (0.833333 µM) | 99% (inactive)
N#Cc1c(-c2ccccc2)cc(-c2cc(Br)ccc2O)[nH]c1=O (10 µM) | 110% (inactive)
CCCC(CCC)C(=O)Nc1ccn([C@@H]2O[C@H](CO)[C@@H](O)C2(F)F)c(=O)n1 (0.833333 µM) | 100% (inactive)
CCCCN(CCCC)CC(O)c1cc(Cl)cc2c1-c1ccc(Cl)cc1/C2=C/c1ccc(Cl)cc1 (stereo not drawn) [lumefantrine] (10 µM) | 91.5% (inactive)
CC(C)(C)NC(=O)N[C@H](C(=O)N1C[C@H]2[C@@H]([C@H]1C(=O)NC(CC1CCC1)C(=O)C(N)=O)C2(C)C)C(C)(C)C (stereo partly drawn) [boceprevir] (10 µM) | 113% (inactive)
CC1(C)CCC(C)(C)c2c1cc(C(=O)Nc1cc(F)c(C(=O)O)c(F)c1)c(O)c2Cl (10 µM) | 110% (inactive)
CO[C@H]1CC[C@H](N2C(=O)CNc3ncc(-c4ccc(C(C)(C)O)nc4)nc32)CC1 (0.833333 µM) | 82.5% (inactive)
